# Inconclusive results are not listed. A call without a number means that no potency is given here. Activity calls are given as the source filed them. Unless noted, the call rests on the fitted dose curve; in most records, active means well fitted inhibition curve with a large enough effect; inconclusive means small, poorly fitted or top-dose-only effect; inactive means no such curve, though single readings can be large or run the other way.
# Legend:
# [1] = target: Cytochrome P450 1A2 (Homo sapiens) (UniProt P05177); experiment: p450-cyp1a2 (AID 410; calls by dose curve; further: potency means the concentration at half of the fitted maximal effect)
# Summary of the method: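 Luminescent demethylation readout: Luciferin-ME (100uM, equal to Km) turned over by 20nM CYP1A2 for 60 min at room temperature after NADPH regeneration addition, following 10 min compound preincubation. Normalization used 57 uM furafylline as full inhibition.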
# [2] = target: 3',5'-cyclic-AMP phosphodiesterase 4B (Homo sapiens) (UniProt Q07343); experiment: qHTS Assay for Inhibitors of PDE-IV (AID 607; active means well fitted activation curve with a large enough effect in the main read-out, with a control signal flat, not every such curve was filed as active)
# Summary of the method: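 HEK293 ACTOne cells with CNG channel (1000/well), endogenous PDE4; membrane potential dye, compounds up to 22.9 uM final. Fluorescence Ex 535/Em 590; RO 20-1724 (100 uM final) as reference.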
# [3] = target: Cytochrome P450 2D6 (Homo sapiens) (UniProt P10635); experiment: qHTS Assay for Inhibitors and Substrates of Cytochrome P450 2D6 (AID 891);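 further: luciferin methyl ether substrate demethylated by CYP2D6 with NADPH regeneration; nearly all actives have a fitted effect of over 60% in size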
# Summary of the method: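 Luminescent read-out of luciferin formed by 5 nM human CYP2D6 demethylating 30 uM Luciferin-ME EGE (Km level) over 60 min at room temperature after NADPH regeneration addition. Data normalized to full inhibition by 1.43 uM quinidine.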
# [4] = target: Cytochrome P450 2C19 (Homo sapiens) (UniProt P33261); experiment: qHTS Assay for Inhibitors and Substrates of Cytochrome P450 2C19 (AID 899); further: nearly all actives have a fitted effect of over 60% in size; further: potency means the concentration at half of the fitted maximal effect
# Summary of the method: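 5nM enzyme + 10uM Luciferin-H EGE (=KM), 50mM KPO4; cpd pin-transferred, 10 min 37C; NADPH regen, 60 min 37C; stopped w/ luciferin detection reagent, 20 min; luminescence. Normalized to 57uM ketoconazole (AC100).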
# Sequence of Cytochrome P450 1A2 (Homo sapiens) (P05177 whole entry, looked up): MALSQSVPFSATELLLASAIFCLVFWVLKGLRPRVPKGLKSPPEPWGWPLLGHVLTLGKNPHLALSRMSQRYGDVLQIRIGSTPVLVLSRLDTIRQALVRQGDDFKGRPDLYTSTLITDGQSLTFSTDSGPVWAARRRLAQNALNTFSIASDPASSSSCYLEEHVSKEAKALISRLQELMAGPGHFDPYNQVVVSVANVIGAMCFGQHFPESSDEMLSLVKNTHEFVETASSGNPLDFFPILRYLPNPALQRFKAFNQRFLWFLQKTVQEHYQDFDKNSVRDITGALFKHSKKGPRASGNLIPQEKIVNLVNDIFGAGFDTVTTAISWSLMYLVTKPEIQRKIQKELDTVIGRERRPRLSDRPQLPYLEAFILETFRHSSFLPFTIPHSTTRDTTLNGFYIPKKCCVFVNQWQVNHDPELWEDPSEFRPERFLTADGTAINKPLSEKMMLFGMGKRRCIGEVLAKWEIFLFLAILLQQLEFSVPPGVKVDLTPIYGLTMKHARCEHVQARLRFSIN
# Sequence of Cytochrome P450 2C19 (Homo sapiens) (P33261 whole entry, looked up): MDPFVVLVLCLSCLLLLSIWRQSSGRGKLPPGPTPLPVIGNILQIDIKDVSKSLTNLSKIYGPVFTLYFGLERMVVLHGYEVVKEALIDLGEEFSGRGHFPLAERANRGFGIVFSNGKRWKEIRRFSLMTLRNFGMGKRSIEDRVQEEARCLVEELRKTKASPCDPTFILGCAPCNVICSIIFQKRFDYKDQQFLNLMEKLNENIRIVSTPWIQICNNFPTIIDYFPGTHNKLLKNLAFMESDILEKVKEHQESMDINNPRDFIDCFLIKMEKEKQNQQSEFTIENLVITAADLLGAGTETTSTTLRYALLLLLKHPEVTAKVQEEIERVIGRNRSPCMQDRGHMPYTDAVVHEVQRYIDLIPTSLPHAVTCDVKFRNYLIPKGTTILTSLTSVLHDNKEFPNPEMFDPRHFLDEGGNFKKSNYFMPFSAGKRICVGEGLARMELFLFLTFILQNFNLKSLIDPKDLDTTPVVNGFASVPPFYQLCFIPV
# Sequence of 3',5'-cyclic-AMP phosphodiesterase 4B (Homo sapiens) (Q07343 whole entry, looked up): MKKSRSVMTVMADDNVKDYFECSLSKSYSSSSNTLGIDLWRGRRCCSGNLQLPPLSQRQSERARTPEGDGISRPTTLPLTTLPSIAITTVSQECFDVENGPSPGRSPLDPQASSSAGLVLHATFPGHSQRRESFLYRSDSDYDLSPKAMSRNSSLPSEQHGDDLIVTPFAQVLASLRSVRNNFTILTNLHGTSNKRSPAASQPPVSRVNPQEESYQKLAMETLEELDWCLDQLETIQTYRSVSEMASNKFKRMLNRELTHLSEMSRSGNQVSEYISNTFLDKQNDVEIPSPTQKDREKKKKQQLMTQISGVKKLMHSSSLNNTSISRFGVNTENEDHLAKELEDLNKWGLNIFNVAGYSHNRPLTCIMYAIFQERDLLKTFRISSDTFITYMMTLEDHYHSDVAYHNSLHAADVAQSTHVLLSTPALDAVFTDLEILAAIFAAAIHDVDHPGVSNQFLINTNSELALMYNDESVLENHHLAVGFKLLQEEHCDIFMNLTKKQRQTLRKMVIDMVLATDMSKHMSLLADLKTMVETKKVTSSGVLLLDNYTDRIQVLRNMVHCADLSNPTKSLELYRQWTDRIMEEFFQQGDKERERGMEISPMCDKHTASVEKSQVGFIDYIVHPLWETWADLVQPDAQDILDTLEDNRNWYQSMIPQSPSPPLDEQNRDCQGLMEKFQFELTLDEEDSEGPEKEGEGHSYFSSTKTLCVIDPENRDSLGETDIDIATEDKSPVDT
# Sequence of Cytochrome P450 2D6 (Homo sapiens) (P10635 whole entry, looked up): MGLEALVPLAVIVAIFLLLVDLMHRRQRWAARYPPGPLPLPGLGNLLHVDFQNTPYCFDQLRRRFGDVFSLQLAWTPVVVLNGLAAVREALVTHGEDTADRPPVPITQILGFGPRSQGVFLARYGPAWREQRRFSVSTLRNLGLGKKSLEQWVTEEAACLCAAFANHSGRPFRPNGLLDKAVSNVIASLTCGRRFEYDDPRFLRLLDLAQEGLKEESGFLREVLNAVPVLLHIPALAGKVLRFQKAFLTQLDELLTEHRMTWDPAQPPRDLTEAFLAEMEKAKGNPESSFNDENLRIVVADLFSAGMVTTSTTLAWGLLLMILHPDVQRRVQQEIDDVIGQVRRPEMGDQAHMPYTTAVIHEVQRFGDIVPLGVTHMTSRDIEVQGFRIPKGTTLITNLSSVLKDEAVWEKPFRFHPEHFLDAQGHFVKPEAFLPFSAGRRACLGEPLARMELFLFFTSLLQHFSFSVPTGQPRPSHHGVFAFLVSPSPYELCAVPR
SMILES,Potency [1],Potency [2],Potency [3],Potency [4]
CC(C)C[C@@H](CC(=O)N[C@@H](CCC(=O)O)CC(=O)O)NC(=O)[C@@H]1CNCC[C@H]1NC(=O)C[C@@H](NC(=O)C[C@H](CO)NC(=O)[C@@H]1CNCC[C@H]1N)C(C)C,inactive,inactive,inactive,inactive
CCC/C=C(\CCC)C(NS(=O)(=O)c1ccc(-c2ccccc2)cc1)c1ccc(C(=O)OC)cc1 (stereo unspecified),6.31 µM (active),,,1.26 µM (active)

# From PubChem BioAssay (NCATS)
